From PubChem BioAssay
Shown is part of a subset that was picked to be rich in hits.
NOMO-1 viab – NOMO-1 AML cell viability reduction, primary screen, STK33 inhibitor project, CellTiter-Glo luminescence | NOMO-1 AML viability, 72 h | inhibition, % (test concentration not listed) | 37,000 compounds, 7.5% hits | AID 2330, 2010; in the data active means inhibition above about 80%; inconclusive means no clear call, values can overlap the other calls
STK33 kin inh – STK33 kinase inhibitors, primary screen, biochemical, luminescence, ADP-Glo, MBP substrate. Serine/threonine-protein kinase 33 (Homo sapiens), Q9BYT3. inhibition, % at 12.5 µM. 27,000 compounds, 0.44% hits. AID 2322, 2010; in the data active means inhibition above about 20%; inconclusive means no clear call, values can overlap the other calls
Target sequence (Q9BYT3 whole entry, looked up): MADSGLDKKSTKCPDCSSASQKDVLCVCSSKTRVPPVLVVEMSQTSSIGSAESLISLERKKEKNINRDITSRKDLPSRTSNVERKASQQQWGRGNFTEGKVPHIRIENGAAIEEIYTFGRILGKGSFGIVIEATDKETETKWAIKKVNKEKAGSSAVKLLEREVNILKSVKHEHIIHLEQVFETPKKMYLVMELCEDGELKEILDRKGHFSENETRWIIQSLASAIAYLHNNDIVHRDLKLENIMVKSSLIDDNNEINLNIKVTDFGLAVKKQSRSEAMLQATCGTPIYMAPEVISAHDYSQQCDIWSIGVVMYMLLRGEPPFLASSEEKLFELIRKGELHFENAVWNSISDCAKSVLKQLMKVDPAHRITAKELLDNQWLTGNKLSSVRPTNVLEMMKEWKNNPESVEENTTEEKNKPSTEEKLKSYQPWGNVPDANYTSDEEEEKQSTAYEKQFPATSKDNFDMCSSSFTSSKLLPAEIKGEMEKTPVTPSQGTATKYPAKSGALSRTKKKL
PD-1 reversal – activators reversing PD-1 mediated T-cell inhibition, primary screen, luminescence, primary human CD4 T cells, PD-L1 beads; CellTiter-Glo 96 h; activation, % (concentration not given with the values); 29,000 tested, under 10 active; AID 2316, 2010; call rule not given here
A number is an active result; - = inactive; ? = inconclusive; . = no result given.

SMILES	NOMO-1 viab	STK33 kin inh	PD-1 reversal
CO[C@H]1C[C@@H]2CC[C@@H](C)[C@@](O)(O2)C(=O)C(=O)N2CCCC[C@H]2C(=O)O[C@H](C(C)CC2CC[C@@H](O)[C@H](OC)C2)CC(=O)[C@H](C)/C=C(\C)[C@@H](O)[C@@H](OC)C(=O)[C@H](C)C[C@H](C)/C=C/C=C/C=C\1C (stereo partly specified)	-	-	-
C[C@H]1CN([C@@H](C)CO)C(=O)c2cccc(NC(=O)CCCCCC(=O)Nc3ccccc3N)c2O[C@@H]1CN(C)Cc1ccc2c(c1)OCO2	121	.	-
C[C@@H]1CN([C@H](C)CO)C(=O)c2cc(NC(=O)Nc3ccc(C(F)(F)F)cc3)ccc2O[C@H]1CN(C)C(=O)Nc1ccc(C(F)(F)F)cc1	109	.	-
CC1=C(C(=O)OCCc2ccccc2)C(c2ccc(N(C)C)cc2)NC(=S)N1 (stereo unspecified)	-	.	-
CCOC(=O)N1CC=C2C(C1)C(c1cccc(C(F)(F)F)c1)C(C#N)=C(N)C2(C#N)C#N (stereo unspecified)	112.5	-	-
O=C(CSc1ccccn1)Nc1ccc(Oc2ccccc2)cc1	-	-	-
COc1cccc2c1C(=O)c1ccc3c(c1C2=O)C(=O)CC(C)(O)C3 (stereo unspecified)	93	-	-
CCN(C(=O)c1cnccc1C(F)(F)F)c1nc2cc(Cl)ccc2s1	-	.	-
C[C@H]1CN([C@@H](C)CO)C(=O)c2cc(NS(=O)(=O)c3ccccc3)ccc2O[C@@H]1CN(C)Cc1ccc(C(=O)Nc2ccccc2N)cc1	-	.	-
COc1ccc(OC)c(C(=O)c2coc3ccc(O)cc23)c1	136	.	-
C[C@@H]1CN([C@H](C)CO)C(=O)c2cc(NS(=O)(=O)c3ccc(Cl)cc3)ccc2O[C@@H]1CN(C)Cc1ccc(Oc2ccccc2)cc1	122	.	-
C[C@@H]1CN([C@@H](C)CO)C(=O)c2cc(N(C)C)ccc2O[C@@H]1CN(C)Cc1ccc(Cl)c(Cl)c1	-	.	-
O=C(NCCCn1ccnc1)c1nn2c(C(F)(F)F)cc(-c3cccs3)nc2c1Br	-	-	.
C[C@@H]1CN([C@H](C)CO)C(=O)c2cc(NC(=O)Cc3cn(C)c4ccccc34)ccc2O[C@@H]1CN(C)C(=O)Nc1cccc2ccccc12	99	.	-
c1ccc(Cn2c(SCCN3CCOCC3)nc3ccccc32)cc1	-	-	-
CN(C1CCCCC1)S(=O)(=O)c1cc(Cl)ccc1Cl	-	.	-
c1ccc(-n2c(SCc3nc4ccccc4s3)nnc2-c2cccs2)cc1	-	-	-
C[C@@H]1CN([C@@H](C)CO)C(=O)c2cccc(NC(=O)c3ccc(-c4nccs4)cc3)c2O[C@@H]1CN(C)Cc1ccc(C(=O)O)cc1	-	.	.
O=C1/C(=C/c2ccc(O)cc2)SC(=S)N1CCc1ccccc1	102	.	-
Cc1cc(C(F)(F)F)nn1CCCNC(=O)c1cc(-c2ccccc2)nc2ccccc12	-	-	.
C[C@H](CO)N1C[C@H](C)[C@H](CN(C)Cc2ccc(Cl)c(Cl)c2)Oc2ccc(NS(=O)(=O)c3ccc(Cl)cc3)cc2C1=O	-	-	-
C[C@H](CO)N1C[C@H](C)[C@H](CN(C)Cc2ccc(C(=O)Nc3ccccc3N)cc2)Oc2ccc(NS(=O)(=O)c3ccc(F)cc3)cc2CC1=O	140.0	.	-
C[C@@H]1CN([C@@H](C)CO)C(=O)Cc2cc(NS(=O)(=O)c3ccccc3)ccc2O[C@@H]1CN(C)Cc1ccc(Cl)c(Cl)c1	-	-	-
COc1cc2c(c(OC)c1OC)C[C@H]1COC(=O)[C@@H]1Cc1c-2cc(OC)c(OC)c1OC	.	-	.
CCC(C)S(=O)(=O)c1oc(-c2ccc(C)cc2)nc1S(=O)(=O)c1ccccc1 (stereo unspecified)	116	-	-
SMILES	NOMO-1 viab	STK33 kin inh	PD-1 reversal
C[C@@H]1CCCCO[C@@H](CN(C)Cc2ccccc2)[C@@H](C)CN([C@H](C)CO)C(=O)c2cc(NC(=O)CCCCCC(=O)Nc3ccccc3N)ccc2O1	-	.	-
C[C@@H]1CN([C@H](C)CO)C(=O)c2cc(NS(=O)(=O)c3ccc(Cl)cc3)ccc2O[C@@H]1CN(C)Cc1ccc(C(=O)Nc2ccccc2N)cc1	109	.	-
O=C(CC(Sc1ccc(Br)cc1)C(=O)O)c1ccc(Cl)cc1 (stereo unspecified)	115	.	-
CC(C)N(Cc1nc(-c2ccccc2)no1)S(=O)(=O)c1ccc(Br)cc1	-	-	.
COc1ccc(Br)cc1COC(=O)C1c2ccccc2Oc2ccccc21	-	.	-
Cc1nn(Cc2cccc(C(=O)Nc3ccccc3F)c2)c(C)c1Cl	-	-	-
Cc1noc(C)c1S(=O)(=O)Nc1ccc2c(c1)CC(=O)N([C@H](C)CO)C[C@H](C)[C@H](CN(C)Cc1ccc(C(=O)Nc3ccccc3N)cc1)O2	141.9	.	-
C[C@@H]1CN([C@@H](C)CO)C(=O)Cc2cc(NC(=O)Nc3ccc(C(F)(F)F)cc3)ccc2O[C@@H]1CN(C)Cc1ccc(C(=O)Nc2ccccc2N)cc1	127.5	.	-
C[C@H]1CN([C@@H](C)CO)C(=O)c2cccc(NC(=O)C3CCCCC3)c2O[C@H]1CN(C)Cc1ccc(Oc2ccccc2)cc1	-	.	-
Cc1ccc(Oc2ncccc2NC(=O)c2ccc(Cl)cc2Cl)c2c1CCC2	-	.	-
COc1ccc(C)cc1S(=O)(=O)N1CCCC(C(=O)Nc2ccccc2F)C1 (stereo unspecified)	-	-	-
O=C(c1cc2cc(Br)ccc2oc1=O)N1CCCc2ccccc21	-	.	-
O=C(Nc1ccccc1C(=O)O)c1cccc(S(=O)(=O)Nc2cccc(Br)c2)c1	-	-	.
C[C@@H]1CN([C@@H](C)CO)C(=O)c2cc(NS(=O)(=O)c3ccc(Cl)cc3)ccc2O[C@H]1CN(C)Cc1ccc(C(=O)Nc2ccccc2N)cc1	?	.	-
COc1ccc(CN(C)C[C@@H]2Oc3ccc(NC(=O)Nc4ccc(C(F)(F)F)cc4)cc3CC(=O)N([C@@H](C)CO)C[C@@H]2C)cc1	-	-	.
C[C@H]1CN([C@@H](C)CO)C(=O)c2cc(NC(=O)Nc3ccc(C(F)(F)F)cc3)ccc2O[C@@H]1CN(C)Cc1ccncc1	-	-	-
C=CCNC(=S)N1N=C2c3ccccc3CCC2C1c1ccccc1Cl (stereo unspecified)	109	.	-
Fc1ccc(Nc2nc3ccccc3nc2Nc2ccc(F)cc2)cc1	135	.	-
C[C@@H]1CCCCO[C@H](CN(C)Cc2ccc(Cl)c(Cl)c2)[C@@H](C)CN([C@H](C)CO)C(=O)c2cc(N(C)C)ccc2O1	86.7	-	-
COc1cc(C2NC(=S)NC(C)=C2C(=O)Nc2ccccc2Cl)ccc1OCC#N (stereo unspecified)	-	-	-
O=C(Cn1cnc2ccccc2c1=O)Nc1ccc(F)cc1F	-	-	-
C[C@H]1CN([C@@H](C)CO)C(=O)Cc2cc(NC(=O)Nc3cccc4ccccc34)ccc2O[C@@H]1CN(C)Cc1ccc(C(=O)Nc2ccccc2N)cc1	-	.	-
C[C@H](CO)N1C[C@H](C)[C@H](CN(C)Cc2ccc(Cl)c(Cl)c2)Oc2ccc(NS(=O)(=O)c3ccc(F)cc3)cc2C1=O	-	-	-
N#CC1=C(N)OC(C2CC2)=C(C#N)C1c1ccccc1Cl (stereo unspecified)	-	-	-
NNC(=O)C12CCCC(CCC1)C2	-	.	-
